This is an account of results in PubChem BioAssay.

Values without a mark were called inactive. For some of these results: Potency and affinity values are given separately. The source made the active and inactive calls. Unless noted, no rule for the calls is given here.

Assay [1] is described as follows: antimalarial activity against Dd2 strain (AID 2302;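 active = growth inhibition above 50% at the single 2 µM test dose, taken to imply half-maximal potency below 2 µM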;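 also: 0% = DMSO untreated growth and 100% = chloroquine plus artemisinin killed control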). The settings on record: P. falciparum Dd2 in RBCs, LDH growth readout, 72 h; at 2 µM; stronger effect = higher value.
Assay [2] can be described thus: HepG2 cytotoxicity, primary screen, cytotoxicity control for P. falciparum antimalarial project, cell-based, ATP luminescence (AID 2303;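 active = inhibition above 50%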;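 also: 0% = DMSO wells and 100% = digitonin-killed cells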). The note with it: HepG2 viability, 24-48 h, at 10 µM, stronger effect = higher value.
Assay [3] concerns the target L-lactate dehydrogenase (Plasmodium falciparum (isolate CDC / Honduras)) (UniProt Q27743). Briefly: PfLDH activity inhibition – cell lysate, 3D7 strain, counter-screen for P. falciparum growth inhibition project (AID 2304).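 Also: 0% = vehicle and 100% = reference inhibitor.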 The settings on record: P. falciparum 3D7 crude extract, LDH APAD/NBT absorbance; at 2 µM; stronger effect = higher value.
Assay [4] is described as follows: inhibition of 3D7 malaria parasite growth – strain 3D7 (AID 2306).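 Also: 0% = DMSO wells and 100% = chloroquine plus artemisinin control wells.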 The note with it: P. falciparum 3D7 erythrocytic growth, LDH absorbance, 72 h; at 2 µM; stronger effect = higher value.
In assay [5] the target is Calcium-dependent protein kinase 1 (Plasmodium falciparum (isolate 3D7)) (UniProt P62344). Put plainly: PfCDPK1 kinase inhibitors, biochemical, TCAMS library (AID 1159585; cut-off not given, nearly all actives have IC50 up to about 0.98 µM;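 also: inhibitors leave more ATP so luminescence rises with inhibition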). The note with it: recombinant PfCDPK1, Kinase-Glo ATP depletion luminescence.
Calcium-dependent protein kinase 1 (Plasmodium falciparum (isolate 3D7)), sequence (P62344 whole entry, looked up): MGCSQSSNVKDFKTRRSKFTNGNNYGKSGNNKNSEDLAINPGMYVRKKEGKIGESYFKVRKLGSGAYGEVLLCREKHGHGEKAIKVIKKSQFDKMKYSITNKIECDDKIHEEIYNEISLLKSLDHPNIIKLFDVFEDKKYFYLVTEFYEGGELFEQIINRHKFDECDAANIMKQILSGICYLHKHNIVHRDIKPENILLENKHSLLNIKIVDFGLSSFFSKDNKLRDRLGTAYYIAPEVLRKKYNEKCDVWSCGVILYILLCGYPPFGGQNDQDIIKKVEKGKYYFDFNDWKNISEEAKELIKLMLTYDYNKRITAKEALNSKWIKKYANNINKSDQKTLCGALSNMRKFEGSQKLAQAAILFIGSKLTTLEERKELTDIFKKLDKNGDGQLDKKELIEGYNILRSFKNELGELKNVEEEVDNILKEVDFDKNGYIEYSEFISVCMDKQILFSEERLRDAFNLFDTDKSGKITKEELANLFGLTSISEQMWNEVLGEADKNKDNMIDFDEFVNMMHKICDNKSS
Assay [6] concerns the target Plasmodium falciparum protein kinase 6 (PK6, PF3D7_1337100) (UniProt Q8IDW1). Put plainly: PfPK6 kinase inhibitors, biochemical, TCAMS library (AID 1159586). The note with it: recombinant PfPK6, Kinase-Glo ATP depletion luminescence.
In assay [7] the target is Protein kinase 7 (PK7), Plasmodium falciparum 3D7 (PF3D7_0213400) (UniProt Q7YTF7). Put plainly: inhibition of Plasmodium PK7 catalytic activity – biochemical, TCAMS antimalarial set, Kinase-Glo luminescence (AID 1159587). The settings on record: recombinant PfPK7, Kinase-Glo ATP depletion luminescence.
Protein kinase 7 (PK7), Plasmodium falciparum 3D7 (PF3D7_0213400), sequence (Q7YTF7 1-343): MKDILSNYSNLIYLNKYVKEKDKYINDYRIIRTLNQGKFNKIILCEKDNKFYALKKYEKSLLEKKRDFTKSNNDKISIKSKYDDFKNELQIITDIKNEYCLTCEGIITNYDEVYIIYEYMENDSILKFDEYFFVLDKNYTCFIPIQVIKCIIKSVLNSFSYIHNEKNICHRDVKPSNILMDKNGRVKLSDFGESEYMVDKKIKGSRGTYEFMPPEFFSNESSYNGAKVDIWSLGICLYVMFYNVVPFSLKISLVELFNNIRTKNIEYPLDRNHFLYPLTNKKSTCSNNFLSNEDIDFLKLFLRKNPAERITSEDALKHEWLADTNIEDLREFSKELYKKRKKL
The target of assay [8] is Calcium-dependent protein kinase 4 (Plasmodium falciparum (isolate 3D7)) (UniProt Q8IBS5). Put plainly: PfCDPK4 kinase inhibitors, biochemical, TCAMS library (AID 1159588; cut-off not given, nearly all actives have IC50 up to about 0.91 µM). The settings on record: recombinant PfCDPK4, Kinase-Glo ATP depletion luminescence.
Calcium-dependent protein kinase 4 (Plasmodium falciparum (isolate 3D7)), sequence (Q8IBS5 whole entry, looked up): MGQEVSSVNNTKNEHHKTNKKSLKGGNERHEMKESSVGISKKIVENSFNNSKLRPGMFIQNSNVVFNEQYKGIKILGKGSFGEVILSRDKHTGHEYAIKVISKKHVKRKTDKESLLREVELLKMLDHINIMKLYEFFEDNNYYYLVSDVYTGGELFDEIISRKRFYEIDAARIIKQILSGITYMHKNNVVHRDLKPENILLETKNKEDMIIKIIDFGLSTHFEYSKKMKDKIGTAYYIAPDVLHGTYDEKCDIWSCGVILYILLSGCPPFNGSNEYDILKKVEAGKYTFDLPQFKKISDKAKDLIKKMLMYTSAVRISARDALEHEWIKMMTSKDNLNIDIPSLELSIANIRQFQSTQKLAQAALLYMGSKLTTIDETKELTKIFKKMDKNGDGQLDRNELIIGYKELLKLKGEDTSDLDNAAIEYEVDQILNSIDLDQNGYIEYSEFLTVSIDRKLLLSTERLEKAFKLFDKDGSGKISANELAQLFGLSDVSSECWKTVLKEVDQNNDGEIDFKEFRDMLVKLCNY

L-lactate dehydrogenase (Plasmodium falciparum (isolate CDC / Honduras)), sequence (Q27743 whole entry, looked up): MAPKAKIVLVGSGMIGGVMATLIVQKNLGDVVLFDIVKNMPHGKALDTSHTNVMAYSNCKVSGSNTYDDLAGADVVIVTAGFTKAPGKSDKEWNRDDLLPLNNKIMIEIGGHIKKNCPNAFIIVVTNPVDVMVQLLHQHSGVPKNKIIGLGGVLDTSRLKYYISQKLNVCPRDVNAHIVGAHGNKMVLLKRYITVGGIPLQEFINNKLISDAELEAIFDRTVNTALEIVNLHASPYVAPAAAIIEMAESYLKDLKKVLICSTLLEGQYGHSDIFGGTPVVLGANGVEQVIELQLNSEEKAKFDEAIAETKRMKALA
Plasmodium falciparum protein kinase 6 (PK6, PF3D7_1337100), sequence (Q8IDW1 1-305): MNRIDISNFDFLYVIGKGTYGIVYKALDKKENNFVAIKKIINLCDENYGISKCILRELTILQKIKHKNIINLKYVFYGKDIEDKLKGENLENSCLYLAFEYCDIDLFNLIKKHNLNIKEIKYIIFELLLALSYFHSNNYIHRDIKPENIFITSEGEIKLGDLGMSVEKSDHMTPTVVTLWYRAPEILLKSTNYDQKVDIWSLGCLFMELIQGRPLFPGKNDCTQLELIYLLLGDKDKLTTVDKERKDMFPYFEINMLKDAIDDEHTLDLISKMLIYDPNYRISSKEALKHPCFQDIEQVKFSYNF

Take `COC(=O)c1cccc(CNCc2ccc(-c3ccc(-c4nc5c(C)cccc5[nH]4)s3)cc2)c1`: the growth inhibition in assay [1] was 64% (active); in assay [4] it was 101% (active). The figures for the inhibition in assay [2] and in assay [3] were 3% and 0%, respectively. Besides, the result in assay [5], in assay [6], in assay [7] and in assay [8] was inactive.

Take `COC(=O)c1cc(OC2CCOC2=O)cc2c1OC(C)(C)O2` (stereo not given): the growth inhibition in assay [1] was -1%; in assay [4], 97% (active). The results for the inhibition in assay [2] and in assay [3] were 6% and 2%, respectively. The result in assay [5], in assay [6], in assay [7] and in assay [8] was inactive.

Turning to `Cn1cncc1C(=O)Nc1ccc(-c2cccc(-c3nc4ccc(C(F)(F)F)cc4[nH]3)c2)cc1`, the growth inhibition in assay [1] was 3%; in assay [4], 100% (active). In addition, the values for the inhibition in assay [2] and in assay [3] were 34% and 4%, respectively. In addition, the outcome in assay [5], in assay [6], in assay [7] and in assay [8] was inactive.

With `CCc1ccc(-n2c(NC(=O)c3ccccc3)nc3ccc(S(=O)(=O)NC(C)C(C)C)cc32)cc1` (stereo not given), the growth inhibition was -4% in assay [1] and 88% (active) in assay [4]. For the same molecule, the inhibition in assay [2] is 48%; in assay [3], 0%. The result in assay [5], in assay [6], in assay [7] and in assay [8] was inactive.

`CC(C)NC(C)(C)CN(Cc1ccc(-c2ccc(C(F)(F)F)cc2)cc1)C(=O)Cn1c(CCc2cccc(F)c2F)nc(=O)c2ccccc21`: the growth inhibition is 68% (active) in assay [1] and 94% (active) in assay [4]. For the same molecule, the inhibition in assay [2] is 44%; in assay [3], 3%. In addition, the outcome in assay [5], in assay [6], in assay [7] and in assay [8] was inactive.

Consider `CCN(CC)CCN(Cc1ccc(-c2ccc(C(F)(F)F)cc2)cc1)C(=O)Cn1cc(CCCc2cccc(F)c2F)c(=O)c2ccccc21`, for which the values for the growth inhibition in assay [1] and in assay [4] were 20% and 89% (active), respectively. Moreover, the figures for the inhibition in assay [2] and in assay [3] were 13% and -4%, respectively. In addition, the result in assay [5], in assay [6], in assay [7] and in assay [8] was inactive.

In the case of `CN1CCC(C(=O)Nc2cccc(-c3ccc(-c4nc5ccccc5[nH]4)cc3)c2)CC1`, the growth inhibition is 15% in assay [1] and 82% (active) in assay [4]. Further, the inhibition was 7% in assay [2] and 5% in assay [3]. The outcome in assay [5], in assay [6], in assay [7] and in assay [8] was inactive.

As to `CCOC(=O)/C(=N\OC(C(=O)OC(C)(C)C)c1ccccc1)c1csc(NC(c2ccccc2)(c2ccccc2)c2ccccc2)n1` (stereo not given), the values for the growth inhibition in assay [1] and in assay [4] were 68% (active) and 89% (active), respectively. Besides, the inhibition in assay [2] is 14%; in assay [3], 5%. The outcome in assay [5], in assay [6], in assay [7] and in assay [8] was inactive.

As to `Cc1cccc2[nH]c(-c3cccc(-c4ccc(NC(=O)c5ccncc5)cc4)c3)nc12`, the growth inhibition was 74% (active) in assay [1] and 98% (active) in assay [4]. The inhibition is 34% in assay [2] and -5% in assay [3]. Further, the outcome in assay [5], in assay [6], in assay [7] and in assay [8] was inactive.

With `CCCNCc1ccc(-c2ccc(CN(CCOC)C(=O)c3cscn3)cc2)nc1`, the figures for the growth inhibition in assay [1] and in assay [4] were 16% and 99% (active), respectively. In addition, the inhibition in assay [2] is 13%; in assay [3], 2%. The outcome in assay [5], in assay [6], in assay [7] and in assay [8] was inactive.

Consider `CCn1ccc2c(N3CCCCS3(=O)=O)cc(C(=O)N[C@@H](Cc3ccccc3)[C@H](O)CNC3CCCCC3)cc21`, for which the growth inhibition in assay [1] and in assay [4] was 98% (active) in each case. The inhibition in assay [2] and in assay [3] was 1% in each case. For the same molecule, the result in assay [5], in assay [6], in assay [7] and in assay [8] was inactive.

`FC(F)(F)c1ccc2nc(-c3cccc(-c4cccc(CN5CCN(c6ccncc6)CC5)c4)c3)[nH]c2c1`: the growth inhibition in assay [1] is 99% (active); in assay [4], 100% (active). For the same molecule, the inhibition in assay [2] is 93% (active); in assay [3] it was 3%. Besides, the result in assay [5], in assay [6], in assay [7] and in assay [8] was inactive.

Turning to `COc1cccc(C2CCCN(CCCCNC(=O)c3ccc(NC(=O)c4ccc(Cl)cc4)cc3)C2)c1` (stereo not given), the growth inhibition in assay [1] was 6%; in assay [4], 95% (active). In addition, the inhibition in assay [2] is 24%; in assay [3] it was -2%. The outcome in assay [5], in assay [6], in assay [7] and in assay [8] was inactive.

Take `CC(C)C(NC(=O)Cc1cccc2ccccc12)C(=O)Nc1cccc(C#N)c1` (stereo not given): the growth inhibition is 91% (active) in assay [1] and 92% (active) in assay [4]. Further, the inhibition in assay [2] was -3%; in assay [3] it was 0%. Moreover, the result in assay [5], in assay [6], in assay [7] and in assay [8] was inactive.

In the case of `Nc1nc(N)c2c(Cl)c(N(Cc3ccccc3)Cc3ccccc3)ccc2n1`, the results for the growth inhibition in assay [1] and in assay [4] were 2% and 96% (active), respectively. Further, the inhibition in assay [2] was 66% (active); in assay [3], 2%. The outcome in assay [5], in assay [6], in assay [7] and in assay [8] was inactive.

On to `COc1ccc2nccc(N3CCC(SCCNCc4cc5c(cn4)OCCO5)C3)c2n1` (stereo not given), for which the growth inhibition in assay [1] is 100% (active); in assay [4], 101% (active). For the same molecule, the inhibition is 30% in assay [2] and 2% in assay [3]. The outcome in assay [5], in assay [6], in assay [7] and in assay [8] was inactive.

With `N=C(N)c1ccc(OCc2cccc(COc3ccc(C(=N)N)cc3I)c2)c(I)c1`, the growth inhibition in assay [1] is 100% (active); in assay [4], 102% (active). Besides, the inhibition in assay [2] is 7%; in assay [3], 2%. Also, the outcome in assay [5], in assay [6], in assay [7] and in assay [8] was inactive.

With `CC(=O)Nc1ccc(C(=O)NC2CCN(c3ccnc4cc(Cl)ccc34)C2)cc1` (stereo not given), the growth inhibition in assay [1] is 100% (active); in assay [4], 101% (active). Further, the inhibition in assay [2] was 1%; in assay [3], -1%. For the same molecule, the outcome in assay [5], in assay [6], in assay [7] and in assay [8] was inactive.

With `O=S(=O)(c1cccc2cccnc12)N1CCN(C2CCCCC2)CC1`, the growth inhibition in assay [1] is 10%; in assay [4] it was 96% (active). Further, the results for the inhibition in assay [2] and in assay [3] were 15% and 1%, respectively. Further, the result in assay [5], in assay [6], in assay [7] and in assay [8] was inactive.

`C[C@@H](COc1ccccc1)NCC(O)c1ccc([N+](=O)[O-])c(OCc2ccccc2)c1` (stereo not given in full): the figures for the growth inhibition in assay [1] and in assay [4] were 64% (active) and 93% (active), respectively. Moreover, the figures for the inhibition in assay [2] and in assay [3] were 5% and 7%, respectively. Moreover, the result in assay [5], in assay [6], in assay [7] and in assay [8] was inactive.
